Each structure is given as a SMILES string. The panel holds about 79,000 compounds, 15% with a hit somewhere; the sample as a whole holds those more often. Unmarked numbers belong to inactive results. The source made the active and inactive calls. Rule as the data show it: active = growth inhibition above about 70%; inactive = the rest.

A short description of experiment [1]: NCI Yeast Anticancer Drug Screen. Data for the rad50 strain (AID 155).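 Also: 0% = growth of vehicle-only cultures of the same strain.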 The following applies: S. cerevisiae rad50 strain growth inhibition, stronger effect = higher value. An outline of the steps: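 Vehicle-treated cultures provide the reference for the growth inhibition reported for compound-exposed, repair-deficient yeast.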
Experiment [2] is described as follows: NCI Yeast Anticancer Drug Screen. Data for the mec2-1 strain (AID 157). The following applies: S. cerevisiae mec2-1 strain, stronger effect = higher value. The gist of the method: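 Readout is yeast growth inhibition, normalised to vehicle-treated controls, in the mec2-1 strain exposed to compound.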
A short description of experiment [3]: NCI Yeast Anticancer Drug Screen. Data for the sgs1 mgt1 strain (AID 161).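 Also: 0% = growth of cultures given vehicle only.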 The following applies: S. cerevisiae sgs1 mgt1 strain, stronger effect = higher value. An outline of the steps: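 This yeast growth screen uses a strain with defined DNA-repair lesions; compound-treated growth is compared with vehicle-treated growth.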
A short description of experiment [4]: NCI Yeast Anticancer Drug Screen. Data for the cln2 rad14 strain (AID 165).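 Also: 0% = growth equal to vehicle treated cultures.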 The following applies: S. cerevisiae cln2 rad14 strain, stronger effect = higher value. An outline of the steps:
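Relative to vehicle controls, growth inhibition of compound-treated cln2 rad14 yeast was recorded.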

The nature of experiment [5]: NCI Yeast Anticancer Drug Screen. Data for the bub3 strain (AID 167). The following applies: S. cerevisiae bub3 mutant strain, stronger effect = higher value. An outline of the steps:
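Mutant yeast screening strain plus compound; vehicle-treated cultures serve as the 0% inhibition reference.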

Experiment [6] is described as follows: NCI Yeast Anticancer Drug Screen. Data for the mlh1 rad18 strain (AID 175). The following applies: S. cerevisiae mlh1 rad18 strain growth inhibition, stronger effect = higher value. The gist of the method:
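Test agents were incubated with a yeast strain of defined genotype (DNA damage repair defect). Inhibition of growth was derived by comparison with vehicle-exposed cultures.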

Where [7] appears, read: at 5.0 µM (retest, dose inferred, filed as 0.5).
[8] abbreviates: at 50.0 µM (retest, dose inferred, filed as 5.0).

On to `Nc1ccc2c(c1)[nH]c(=O)c1c(Cl)cccc12`, for which the growth inhibition in experiment [1] (setting [7]) is -108%; in experiment [1] (setting [8]) it was 47%; in experiment [1] (at 50.0 µM) it was 84.5% (active); in experiment [2] (setting [7]) it was -41%; in experiment [2] (setting [8]) it was -26%; in experiment [2] (at 50.0 µM), 41%. Moreover, the growth inhibition in experiment [3] (setting [7]) is -58%; in experiment [3] (setting [8]), -33%; in experiment [3] (at 50.0 µM), 21.4%; in experiment [4] (setting [7]), -46%; in experiment [4] (setting [8]), -39%; in experiment [4] (at 50.0 µM), 48.5%. Besides, the growth inhibition in experiment [5] (setting [7]) is -50%; in experiment [5] (setting [8]) it was -42%; in experiment [5] (at 50.0 µM), 4.8%; in experiment [6] (setting [7]), -87%; in experiment [6] (setting [8]), -45%; in experiment [6] (at 50.0 µM), 55.5%.

Take `OCC1CC[N-]CC1.OCC1CC[N-]CC1.[Cl][Pt+2]([Cl])([Cl])[Cl]`: the growth inhibition in experiment [1] (setting [7]) was 24%; in experiment [1] (setting [8]), 99% (active); in experiment [1] (at 50.0 µM), 98.4% (active); in experiment [2] (setting [7]) it was 5%; in experiment [2] (setting [8]), 97% (active); in experiment [2] (at 50.0 µM), 92.6% (active). The growth inhibition is 33% in experiment [3] (setting [7]); 98% (active) in experiment [3] (setting [8]); 96.8% (active) in experiment [3] (at 50.0 µM); 15% in experiment [4] (setting [7]); 98% (active) in experiment [4] (setting [8]); 92.3% (active) in experiment [4] (at 50.0 µM). Besides, the growth inhibition in experiment [5] (setting [7]) is 6%; in experiment [5] (setting [8]), 99% (active); in experiment [5] (at 50.0 µM) it was 96.2% (active); in experiment [6] (setting [7]), 40%; in experiment [6] (setting [8]), 98% (active); in experiment [6] (at 50.0 µM) it was 82.5% (active).

Consider `COc1cc(OC)c(C(=O)[O][Sn]([c]2ccccc2)([c]2ccccc2)[c]2ccccc2)cc1OC`, for which the growth inhibition in experiment [1] (setting [7]) is 100% (active); in experiment [1] (setting [8]), 98% (active); in experiment [1] (at 50.0 µM) it was 98.4% (active); in experiment [2] (setting [7]) it was 100% (active); in experiment [2] (setting [8]), 100% (active); in experiment [2] (at 50.0 µM) it was 96.3% (active). Also, the growth inhibition is 99% (active) in experiment [3] (setting [7]); 99% (active) in experiment [3] (setting [8]); 97.3% (active) in experiment [3] (at 50.0 µM); 99% (active) in experiment [4] (setting [7]); 99% (active) in experiment [4] (setting [8]); 90.5% (active) in experiment [4] (at 50.0 µM). The growth inhibition in experiment [5] (setting [7]) is 96% (active); in experiment [5] (setting [8]), 99% (active); in experiment [5] (at 50.0 µM), 96.1% (active); in experiment [6] (setting [7]) it was 99% (active); in experiment [6] (setting [8]) it was 100% (active); in experiment [6] (at 50.0 µM), 96.7% (active).

With `C/C(=N\NC(=S)N(C)C)c1cccnn1`, the growth inhibition in experiment [1] (setting [7]) is 95% (active); in experiment [1] (setting [8]), 99% (active); in experiment [1] (at 50.0 µM), 84.8% (active); in experiment [2] (setting [7]), 91% (active); in experiment [2] (setting [8]) it was 99% (active); in experiment [2] (at 50.0 µM), 91.4% (active). The growth inhibition is 92% (active) in experiment [3] (setting [7]); 98% (active) in experiment [3] (setting [8]); 87.3% (active) in experiment [3] (at 50.0 µM); 94% (active) in experiment [4] (setting [7]); 95% (active) in experiment [4] (setting [8]); 86.8% (active) in experiment [4] (at 50.0 µM). Further, the growth inhibition in experiment [5] (setting [7]) is 95% (active); in experiment [5] (setting [8]), 99% (active); in experiment [5] (at 50.0 µM) it was 89.5% (active); in experiment [6] (setting [7]), 96% (active); in experiment [6] (setting [8]), 99% (active); in experiment [6] (at 50.0 µM) it was 83.2% (active).

Consider `Cc1cc(SCC(=O)c2ccccc2)cc(C)[o+]1`, for which the growth inhibition was -4% in experiment [1] (setting [7]); 82% (active) in experiment [1] (setting [8]); 92% (active) in experiment [1] (at 50.0 µM); -5% in experiment [2] (setting [7]); 80% (active) in experiment [2] (setting [8]); 95.6% (active) in experiment [2] (at 50.0 µM). In addition, the growth inhibition in experiment [3] (setting [7]) is -7%; in experiment [3] (setting [8]) it was 44%; in experiment [3] (at 50.0 µM) it was 56.4%; in experiment [4] (setting [7]), -6%; in experiment [4] (setting [8]), 1%; in experiment [4] (at 50.0 µM) it was 17.6%. Besides, the growth inhibition in experiment [5] (setting [7]) was 0%; in experiment [5] (setting [8]), 86% (active); in experiment [5] (at 50.0 µM), 97.9% (active); in experiment [6] (setting [7]), 1%; in experiment [6] (setting [8]), 69%; in experiment [6] (at 50.0 µM), 95.4% (active).

Take `NC1=NOC(=O)C1Cc1ccccc1` (configuration not stated): the growth inhibition was -2% in experiment [1] (setting [7]); -1% in experiment [1] (setting [8]); 2.3% in experiment [1] (at 50.0 µM); 0% in experiment [2] (setting [7]); -4% in experiment [2] (setting [8]); 8% in experiment [2] (at 50.0 µM). Further, the growth inhibition in experiment [3] (setting [7]) is -1%; in experiment [3] (setting [8]) it was -2%; in experiment [3] (at 50.0 µM), 1.8%; in experiment [4] (setting [7]), -7%; in experiment [4] (setting [8]), -4%; in experiment [4] (at 50.0 µM), 76.8% (active). Besides, the growth inhibition is 2% in experiment [5] (setting [7]); -3% in experiment [5] (setting [8]); -6.95% in experiment [5] (at 50.0 µM); -2% in experiment [6] (setting [7]); -2% in experiment [6] (setting [8]); 15.6% in experiment [6] (at 50.0 µM).

With `COC(=O)c1ccc2ccccc2c1`, the growth inhibition in experiment [1] (setting [7]) is 5%; in experiment [1] (setting [8]), 15%; in experiment [1] (at 50.0 µM) it was 47%; in experiment [2] (setting [7]) it was -1%; in experiment [2] (setting [8]), 4%; in experiment [2] (at 50.0 µM) it was 28.1%. In addition, the growth inhibition in experiment [3] (setting [7]) was 1%; in experiment [3] (setting [8]), 4%; in experiment [3] (at 50.0 µM) it was 22.4%; in experiment [4] (setting [7]), 2%; in experiment [4] (setting [8]), -4%; in experiment [4] (at 50.0 µM), 24.6%. Further, the growth inhibition in experiment [5] (setting [7]) was 5%; in experiment [5] (setting [8]) it was 29%; in experiment [5] (at 50.0 µM), 80.2% (active); in experiment [6] (setting [7]) it was 5%; in experiment [6] (setting [8]) it was 11%; in experiment [6] (at 50.0 µM) it was 34.3%.

As to `CCOC(=O)c1cnc2cc3cccccc3n2c1=O`, the growth inhibition in experiment [1] (setting [7]) is 4%; in experiment [1] (setting [8]), 62%; in experiment [1] (at 50.0 µM) it was 71.7% (active); in experiment [2] (setting [7]), -1%; in experiment [2] (setting [8]), 41%; in experiment [2] (at 50.0 µM), 42.5%. For the same compound, the growth inhibition in experiment [3] (setting [7]) is 13%; in experiment [3] (setting [8]) it was 65%; in experiment [3] (at 50.0 µM) it was 76.5% (active); in experiment [4] (setting [7]), -2%; in experiment [4] (setting [8]), 44%; in experiment [4] (at 50.0 µM) it was 54.9%. The growth inhibition was -2% in experiment [5] (setting [7]); 67% in experiment [5] (setting [8]); 31.6% in experiment [5] (at 50.0 µM); -1% in experiment [6] (setting [7]); 86% (active) in experiment [6] (setting [8]); 93.3% (active) in experiment [6] (at 50.0 µM).

As to `O=C(CSc1nnc(-c2ccc(N=Cc3ccc(Cl)cc3)cc2)o1)Nc1ccc(Cl)cc1Cl`, the growth inhibition in experiment [1] (setting [7]) was 14%; in experiment [1] (setting [8]) it was 99% (active); in experiment [1] (at 50.0 µM), 95.8% (active); in experiment [2] (setting [7]) it was -1%; in experiment [2] (setting [8]), 99% (active); in experiment [2] (at 50.0 µM) it was 99.2% (active). In addition, the growth inhibition was 17% in experiment [3] (setting [7]); 100% (active) in experiment [3] (setting [8]); 95.9% (active) in experiment [3] (at 50.0 µM); 27% in experiment [4] (setting [7]); 99% (active) in experiment [4] (setting [8]); 91.2% (active) in experiment [4] (at 50.0 µM). For the same compound, the growth inhibition in experiment [5] (setting [7]) was 12%; in experiment [5] (setting [8]), 100% (active); in experiment [5] (at 50.0 µM) it was 98.5% (active); in experiment [6] (setting [7]) it was 30%; in experiment [6] (setting [8]) it was 99% (active); in experiment [6] (at 50.0 µM), 97.9% (active).

(Values after PubChem BioAssay (NCI).)
